Laboratory results: PubChem BioAssay (Tox21)
Results filed as inconclusive are left out. A call without a number means that no potency is given here. The source made the active and inactive calls. Unless noted, calls come from the whole dose curve. Bridge positions count the residues as written; N and C are the ends. Square brackets hold non-standard residues; d marks the D form. Peptide text beside a SMILES is read from it. hArg = N=C(N)NCCCC[C@H](N)C(=O)O; Mpa = O=C(O)CCS

Assays:
[1] = molecular target: Gonadotropin-releasing hormone receptor (Homo sapiens) (UniProt P30968); experiment: Human gonadotropin-releasing hormone receptor (GnRHR) small molecule agonists, calcium flux assay in GnRHR-HEK293 cells (AID 1920063); note: nearly all actives have a fitted effect of over 35% in size
In short: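 Tox21-format agonist screen using human GnRHR-expressing HEK293 cells and a fluorescent calcium dye; kinetic 3-min fluorescence reading after compound addition, 15-point concentration series run in triplicate.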

[2] = molecular target: KiSS-1 receptor (Homo sapiens) (UniProt Q969F8); experiment: Human kisspeptin (KISS1R) small molecule agonists, calcium flux assay in KISS1R-HEK293 cells (AID 1920064; active = well fitted activation curve with a large enough effect in the repeat runs)
In short: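 Intracellular calcium mobilization in KISS1R-HEK293 cells was recorded by fluorescence (Ex/Em 480/540) for 3 min following compound addition to cells pre-loaded 1 h with calcium dye.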

[3] = G protein-coupled receptor (GPCR) small molecule agonists, calcium flux assay: HEK293 wild type cell line counter screen (AID 1920065)
In short: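 In this agonist-mode screen, ATP is the positive control and DMSO the vehicle. Cells grow 18 h before a 1 h dye incubation at 37 C; signal is taken at Ex/Em 480/540 over 3 min.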

[4] = p53 small molecule agonists, cell-based qHTS assay with human liver microsomes: qHTS cell viability counter screen (AID 1963579); note: nearly all actives have a fitted effect of over 45% in size; note: potency is the fitted concentration of half-maximal effect
In short: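 In this multiplexed counter screen, the reporter plates were subsequently treated with CellTiter-Glo so that cell viability, reflected by luminescence, could be recorded for p53RE-bla cells dosed 16 h with compounds under microsomal activation (HLM and NADPH).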

[5] = p53 small molecule agonists, cell-based qHTS assay with rat liver microsomes: qHTS cell viability counter screen (AID 1963580); note: nearly all actives have a fitted effect of over 45% in size
In short: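 Intracellular ATP, by CellTiter-Glo luminescence, defines viability. HCT-116 p53RE-bla cells, 4,000 per well, were compound-treated in the presence of rat liver microsomes and NADPH for 16 h at 37 C.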

[6] = p53 small molecule agonists, cell-based qHTS assay: qHTS cell viability counter screen (AID 1963581); note: nearly all actives have a fitted effect of over 45% in size; note: potency is the fitted concentration of half-maximal effect
In short: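 Compounds are pinned onto HCT-116 p53RE-bla cells and left 16 h at 37 C. Following the reporter FRET read, ATP is quantified by CellTiter-Glo luminescence after 30 min at room temperature.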

[7] = cAMP Responsive Elements (CRE) small molecule antagonists, cell-based qHTS assay (AID 1963591; active = well fitted inhibition curve with a large enough effect in the signal ratio in the repeat runs, not every such curve was filed as active; the % refers to the signal ratio)
In short: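 qHTS in CRE-bla HEK 293T cells: compound in DMSO, then 0.25 uM NKH477 (final), 3 h at 37 °C/5% CO2; beta-lactamase FRET read-out after 2 h substrate incubation.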

[8] = molecular target: Beta-2 adrenergic receptor (Homo sapiens) (UniProt P07550); experiment: Adrenergic beta2 receptor (ADRB2) small molecule antagonists, cell-based qHTS assay (AID 1963592); note: series mostly up to about 92 µM; nearly all actives have a fitted effect of over 50% in size
In short: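 Cells (CHO, stable ADRB2 overexpression) incubated 18-20hr at 37C; compounds added from DMSO; agonist mix (1nM isoproterenol, 100uM IBMX, 25uM Ro-20-1724) added; 0.5hr RT; d2-cAMP and anti-cAMP-cryptate added; 1hr RT; 665/615 nm read.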

[9] = molecular target: Beta-2 adrenergic receptor (Homo sapiens) (UniProt P07550); experiment: Adrenergic beta2 receptor (ADRB2) small molecule agonists, cell-based qHTS assay (AID 1963593); note: potency is the fitted concentration of half-maximal effect;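 for activation: CHO cells stably overexpressing human ADRB2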
In short: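 CHO cells stably over-expressing ADRB2 were plated overnight at 37C, then dosed with compounds plus a stimulation mix containing 100uM IBMX and 25uM Ro-20-1724 for 0.5hr at room temperature. cAMP was measured by HTRF competition, 1hr.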

[10] = molecular target: D(2) dopamine receptor (Homo sapiens) (UniProt P14416); experiment: Dopamine D2 receptor (DRD2) small molecule agonists, cell-based qHTS assay (AID 1963594); note: nearly all actives have a fitted effect of over 35% in size
In short: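 cAMP accumulation in DRD2-HEK293 cells measured by HTRF after 1 h detection; compounds added 10 min before NKH477 (200nM […]) forskolin-analogue stimulation, 30 min at room temperature, with Ro20-1724 present at 0.1 mM final.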

[11] = molecular target: D(2) dopamine receptor (Homo sapiens) (UniProt P14416); experiment: Dopamine D2 receptor (DRD2) small molecule antagonists, cell-based qHTS assay (AID 1963595; active = well fitted inhibition curve with a large enough effect in the signal ratio in the repeat runs, with a control signal flat; the % refers to the signal ratio)
In short: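 Readout: HTRF cAMP, cAMP-d2 competing with cellular cAMP for anti-cAMP cryptate, read after 1 h. Cells: DRD2-HEK293. Conditions: 0.1 mM Ro20-1724, 12 nM quinpirole, 200 nM NKH477, 30 min RT.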

[12] = p53 small molecule agonists, cell-based qHTS assay with human liver microsomes (AID 1963577);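 note: p53 response element beta-lactamase reporter cells with liver microsomes plus NADPH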
In short: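 16 h, 37 C exposure of p53RE-bla cells to compounds with human liver microsomes and NADPH (0.5 mg/mL final each); detection via LiveBLAzer mixture, 2 h dark at room temperature.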

[13] = p53 small molecule agonists, cell-based qHTS assay with rat liver microsomes (AID 1963578)
In short: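 With rat liver microsomes and NADPH present (0.5 mg/mL final each), p53RE-bla cells are treated with compound for 16 h at 37 C. LiveBLAzer detection mixture is then applied for 2 h at room temperature in the dark.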

[14] = molecular target: 5-hydroxytryptamine receptor 2A (Homo sapiens) (UniProt P28223); experiment: 5-hydroxytryptamine receptor 2A (HTR2A) small molecule antagonists, cell-based qHTS assay (AID 1963586); note: nearly all actives have a fitted effect of over 45% in size; note: potency is the fitted concentration of half-maximal effect
In short: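 Antagonist-mode intracellular calcium assay: DOI (4 nM) added after 5 min compound pre-incubation at room temperature to dye-loaded HTR2A-CHO cells. Fluorescence followed for 3 min, sampled every second.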

[15] = molecular target: 5-hydroxytryptamine receptor 2A (Homo sapiens) (UniProt P28223); experiment: 5-hydroxytryptamine receptor 2A (HTR2A) small molecule agonists, cell-based qHTS assay (AID 1963587); note: nearly all actives have a fitted effect of over 30% in size; note: potency is the fitted concentration of half-maximal effect
In short: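 Kinetic calcium-flux fluorescence (2 min, 1 sec intervals) after compound addition in agonist mode. HTR2A-CHO cells were cultured 18 h, then dye-loaded 1 h at 37 C.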

[16] = molecular target: Muscarinic acetylcholine receptor M1 (Homo sapiens) (UniProt P11229); experiment: Cholinergic receptor muscarinic 1 (CHRM1) small molecule antagonists, cell-based qHTS assay (AID 1963588); note: nearly all actives have a fitted effect of over 40% in size; note: potency is the fitted concentration of half-maximal effect
In short: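 CHRM1-CHO calcium-flux assay, antagonist mode. Cells were seeded 18 h, dye-loaded 1 h at 37 C and given compound for 5 min at RT, then acetylcholine was added at 50nM. FDSS fluorescence was read 3 min; 15 concentrations, three runs.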

[17] = p53 small molecule agonists, cell-based qHTS assay (AID 1963582; active = well fitted activation curve with a large enough effect in the signal ratio in the repeat runs, not every such curve was filed as active; the % refers to the signal ratio)
In short: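 Agonist activity was scored from beta-lactamase FRET fluorescence in p53RE-bla cells treated 16 h at 37 C with compounds in DMSO, substrate incubation being 2 h at room temperature.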

[18] = molecular target: Muscarinic acetylcholine receptor M1 (Homo sapiens) (UniProt P11229); experiment: Cholinergic receptor muscarinic 1 (CHRM1) small molecule agonists, cell-based qHTS assay (AID 1963589); note: nearly all actives have a fitted effect of over 35% in size
In short: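 Stable CHRM1-CHO cells (human receptor) were incubated 18 h, dye-loaded for 1 h at 37 C and exposed to test compounds for agonist activity, with calcium-dependent fluorescence followed kinetically.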

[19] = cAMP Responsive Elements (CRE) small molecule agonists, cell-based qHTS assay (AID 1963590)
In short: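 FRET-based beta-lactamase readout (LiveBLAzer B/G, 2 h RT) quantified CRE activation in HEK 293T CRE-bla cells after 3 h treatment with DMSO-dissolved compounds.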

Chain of Muscarinic acetylcholine receptor M1 (Homo sapiens) (P11229 whole entry, looked up): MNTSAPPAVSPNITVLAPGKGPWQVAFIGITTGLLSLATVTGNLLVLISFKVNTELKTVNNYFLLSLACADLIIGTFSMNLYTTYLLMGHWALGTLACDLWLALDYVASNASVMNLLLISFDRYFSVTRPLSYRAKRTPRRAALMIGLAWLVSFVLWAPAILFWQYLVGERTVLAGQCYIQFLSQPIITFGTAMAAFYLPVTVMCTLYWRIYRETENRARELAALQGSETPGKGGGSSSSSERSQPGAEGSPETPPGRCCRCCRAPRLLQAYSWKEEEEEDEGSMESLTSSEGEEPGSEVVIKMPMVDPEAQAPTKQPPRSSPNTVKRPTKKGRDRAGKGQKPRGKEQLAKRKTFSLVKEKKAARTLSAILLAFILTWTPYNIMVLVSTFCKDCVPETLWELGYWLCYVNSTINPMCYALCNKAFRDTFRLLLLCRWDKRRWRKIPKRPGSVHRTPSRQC
Chain of KiSS-1 receptor (Homo sapiens) (Q969F8 whole entry, looked up): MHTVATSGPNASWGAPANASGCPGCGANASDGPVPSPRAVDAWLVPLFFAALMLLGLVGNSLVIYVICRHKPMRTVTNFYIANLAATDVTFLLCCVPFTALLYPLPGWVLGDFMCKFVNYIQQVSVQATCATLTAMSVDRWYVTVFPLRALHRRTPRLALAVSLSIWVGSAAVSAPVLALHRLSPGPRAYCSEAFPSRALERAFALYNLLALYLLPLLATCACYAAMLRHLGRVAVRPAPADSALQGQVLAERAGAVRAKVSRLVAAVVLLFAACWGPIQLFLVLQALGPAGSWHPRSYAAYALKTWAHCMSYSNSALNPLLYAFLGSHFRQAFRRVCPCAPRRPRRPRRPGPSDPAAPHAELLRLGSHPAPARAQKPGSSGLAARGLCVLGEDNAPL
Chain of D(2) dopamine receptor (Homo sapiens) (P14416 whole entry, looked up): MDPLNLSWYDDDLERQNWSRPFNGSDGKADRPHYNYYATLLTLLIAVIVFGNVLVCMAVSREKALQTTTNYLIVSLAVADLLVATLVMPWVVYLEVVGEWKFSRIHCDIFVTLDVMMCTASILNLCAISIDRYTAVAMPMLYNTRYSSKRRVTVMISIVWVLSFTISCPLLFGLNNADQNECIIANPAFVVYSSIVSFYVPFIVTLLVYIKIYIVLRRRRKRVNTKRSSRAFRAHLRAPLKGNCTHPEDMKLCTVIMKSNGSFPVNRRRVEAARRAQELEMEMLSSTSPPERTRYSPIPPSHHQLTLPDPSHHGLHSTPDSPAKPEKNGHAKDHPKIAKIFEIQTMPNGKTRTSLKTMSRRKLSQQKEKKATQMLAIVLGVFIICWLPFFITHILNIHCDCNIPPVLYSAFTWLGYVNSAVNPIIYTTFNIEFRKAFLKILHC
Chain of 5-hydroxytryptamine receptor 2A (Homo sapiens) (P28223 whole entry, looked up): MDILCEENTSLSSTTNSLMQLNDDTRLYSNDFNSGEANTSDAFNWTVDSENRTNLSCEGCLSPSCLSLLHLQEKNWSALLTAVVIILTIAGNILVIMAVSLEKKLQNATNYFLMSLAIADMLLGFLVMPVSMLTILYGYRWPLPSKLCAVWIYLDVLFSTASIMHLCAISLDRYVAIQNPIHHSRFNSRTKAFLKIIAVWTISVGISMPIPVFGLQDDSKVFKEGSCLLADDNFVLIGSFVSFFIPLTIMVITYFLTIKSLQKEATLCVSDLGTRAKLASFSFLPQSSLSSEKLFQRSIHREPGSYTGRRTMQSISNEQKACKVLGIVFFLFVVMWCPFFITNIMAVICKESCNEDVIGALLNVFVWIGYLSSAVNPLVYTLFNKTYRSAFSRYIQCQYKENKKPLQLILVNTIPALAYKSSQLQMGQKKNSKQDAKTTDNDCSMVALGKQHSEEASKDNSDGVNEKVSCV
Chain of Beta-2 adrenergic receptor (Homo sapiens) (P07550 whole entry, looked up): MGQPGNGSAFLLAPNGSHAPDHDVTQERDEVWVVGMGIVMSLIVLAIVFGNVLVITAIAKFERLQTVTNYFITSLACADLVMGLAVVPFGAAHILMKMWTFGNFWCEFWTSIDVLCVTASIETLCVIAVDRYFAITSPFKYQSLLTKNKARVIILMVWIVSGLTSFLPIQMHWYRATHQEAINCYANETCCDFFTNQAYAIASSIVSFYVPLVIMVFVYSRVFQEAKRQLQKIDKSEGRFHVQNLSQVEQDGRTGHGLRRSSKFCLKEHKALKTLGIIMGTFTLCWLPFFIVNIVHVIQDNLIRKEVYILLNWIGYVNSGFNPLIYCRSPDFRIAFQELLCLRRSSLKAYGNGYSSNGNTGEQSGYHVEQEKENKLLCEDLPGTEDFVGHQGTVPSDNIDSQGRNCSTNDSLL
Chain of Gonadotropin-releasing hormone receptor (Homo sapiens) (P30968 whole entry, looked up): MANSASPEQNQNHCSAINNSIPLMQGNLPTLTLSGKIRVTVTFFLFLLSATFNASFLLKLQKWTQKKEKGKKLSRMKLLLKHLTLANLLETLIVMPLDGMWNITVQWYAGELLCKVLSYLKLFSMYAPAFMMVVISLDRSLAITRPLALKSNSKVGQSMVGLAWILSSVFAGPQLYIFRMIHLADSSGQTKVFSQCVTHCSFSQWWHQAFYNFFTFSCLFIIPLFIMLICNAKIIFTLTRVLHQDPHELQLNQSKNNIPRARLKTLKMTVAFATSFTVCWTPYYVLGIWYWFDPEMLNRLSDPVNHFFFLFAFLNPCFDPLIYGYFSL

CC(=O)Nc1ccc2c(c1)Cc1ccccc1-2
Potency [1]: inactive | Potency [2]: inactive | Potency [3]: inactive | Potency [4]: inactive | Potency [5]: inactive | Potency [6]: inactive | Potency [7]: inactive | Potency [8]: inactive | Potency [9]: inactive | Potency [10]: inactive | Potency [11]: inactive

C[C@]12CC[C@H]3[C@@H](CCC4=CC(=O)CC[C@@H]43)[C@@H]1CC[C@@H]2OC(=O)CCc1ccco1
Potency [1]: inactive | Potency [2]: inactive | Potency [3]: inactive | Potency [12]: inactive | Potency [13]: inactive | Potency [4]: inactive | Potency [5]: inactive | Potency [6]: inactive | Potency [14]: inactive | Potency [15]: inactive | Potency [16]: 1.3 µM (active) | Potency [9]: 2.98 µM (active)

ClC1=C(Cl)[C@]2(Cl)[C@@H]3[C@H]4C[C@H]([C@@H]5O[C@H]45)[C@@H]3[C@@]1(Cl)C2(Cl)Cl
Potency [1]: inactive | Potency [2]: inactive | Potency [3]: inactive | Potency [12]: inactive | Potency [13]: inactive | Potency [4]: inactive | Potency [5]: inactive | Potency [6]: inactive | Potency [10]: inactive | Potency [11]: inactive

O=NN1CCNCC1
Potency [1]: inactive | Potency [2]: inactive | Potency [3]: inactive | Potency [12]: inactive | Potency [13]: inactive | Potency [5]: inactive | Potency [6]: inactive | Potency [17]: inactive | Potency [14]: inactive | Potency [15]: inactive | Potency [16]: inactive | Potency [18]: inactive | Potency [19]: inactive | Potency [7]: inactive | Potency [8]: inactive | Potency [11]: inactive

O=C(O)COc1nc(Cl)c(Cl)cc1Cl
Potency [1]: inactive | Potency [2]: inactive | Potency [3]: inactive | Potency [12]: inactive | Potency [13]: inactive | Potency [5]: inactive | Potency [15]: inactive | Potency [16]: inactive | Potency [18]: inactive

Cn1[nH]nnc1=S
Potency [1]: inactive | Potency [2]: inactive | Potency [3]: inactive | Potency [12]: inactive | Potency [13]: inactive | Potency [4]: inactive | Potency [5]: inactive | Potency [6]: inactive | Potency [14]: inactive | Potency [16]: inactive | Potency [18]: inactive | Potency [19]: inactive | Potency [7]: inactive | Potency [10]: inactive | Potency [11]: inactive

C=COC(C)=O
Potency [1]: inactive | Potency [2]: inactive | Potency [3]: inactive | Potency [4]: inactive | Potency [5]: inactive | Potency [6]: inactive | Potency [14]: inactive | Potency [15]: inactive | Potency [16]: inactive | Potency [18]: inactive | Potency [19]: inactive | Potency [7]: inactive | Potency [8]: inactive | Potency [10]: inactive | Potency [11]: inactive

CCCCCCCCCCCCCCC(Br)C(=O)O (stereo not drawn)
Potency [1]: inactive | Potency [2]: inactive | Potency [3]: inactive | Potency [12]: inactive | Potency [13]: inactive | Potency [4]: inactive | Potency [5]: inactive | Potency [6]: inactive | Potency [14]: inactive | Potency [15]: inactive | Potency [16]: inactive | Potency [8]: inactive | Potency [9]: inactive | Potency [10]: inactive | Potency [11]: inactive

OC(Cc1ccccc1Cl)(Cn1[nH]cnc1=S)C1(Cl)CC1 (stereo not drawn)
Potency [1]: inactive | Potency [2]: inactive | Potency [3]: inactive | Potency [12]: inactive | Potency [13]: inactive | Potency [4]: inactive | Potency [5]: inactive | Potency [6]: inactive | Potency [15]: 38.9 µM (active) | Potency [16]: inactive | Potency [18]: inactive | Potency [7]: inactive | Potency [8]: inactive | Potency [11]: inactive

Oc1c(Cl)cc(Cl)cc1Cl
Potency [14]: inactive | Potency [15]: inactive | Potency [16]: inactive | Potency [18]: inactive | Potency [8]: inactive | Potency [10]: inactive | Potency [11]: inactive

c1ccccc1
Potency [12]: inactive | Potency [13]: inactive | Potency [4]: inactive | Potency [5]: inactive | Potency [6]: inactive | Potency [17]: inactive

O=C(O)C1(c2ccc3c(c2)OC[C@H](Cc2ccc(-c4ccccc4)cc2)[C@H]3O)CCCC1
Potency [3]: inactive | Potency [4]: 40.8 µM (active) | Potency [5]: inactive | Potency [6]: 32.4 µM (active) | Potency [14]: 5.3 µM (active) | Potency [15]: 54.9 µM (active) | Potency [10]: inactive | Potency [11]: inactive

NC(=O)[C@@H]1CSSCCC(=O)N[C@@H](CCCCN=C(N)N)C(=O)NCC(=O)N[C@@H](CC(=O)O)C(=O)N[C@@H](Cc2c[nH]c3ccccc23)C(=O)N2CCC[C@H]2C(=O)N1 ([Mpa][hArg]GDWPC-NH2; disulfide 1-7)
Potency [14]: inactive | Potency [15]: inactive | Potency [16]: inactive | Potency [18]: inactive

N#CN
Potency [1]: inactive | Potency [5]: inactive | Potency [6]: inactive | Potency [14]: inactive | Potency [15]: inactive | Potency [16]: inactive | Potency [18]: inactive | Potency [19]: inactive | Potency [8]: inactive | Potency [9]: inactive | Potency [10]: inactive | Potency [11]: inactive

CC(=O)N[C@@H](CO)C(=O)N[C@@H](CC(=O)O)C(=O)N[C@@H](CCCCN)C(=O)N1CCC[C@H]1C(=O)O (Ac-SDKP-OH)
Potency [14]: inactive | Potency [15]: inactive | Potency [16]: inactive | Potency [18]: inactive
